Records with an inconclusive call do not appear. Where a structure was tested more than once in an assay, its records may differ in their call. The source made the active and inactive calls. The call rests on the fitted dose curve; in most records, active means well fitted inhibition curve with a large enough effect; inconclusive means small, poorly fitted or top-dose-only effect; inactive means flat fitted curve, though single readings scatter.
Tested on: CP260
Experiment: qHTS profiling for inhibitors of Plasmodium falciparum proliferation (AID 504749); further: nearly all actives have a fitted effect of over 60% in size;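 on activity, negative = inhibition: 0% = DMSO vehicle and full inhibition = artemisinin control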
Settings: P. falciparum in erythrocytes, SYBR Green DNA, 72 h; series mostly up to 28.7 µM; activity, negative = inhibition: at the top concentration
Procedure, shortened: (§1)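 In a 72 h erythrocytic culture (37 C, humidified, 5% CO2) at 2.5% hematocrit and 0.3% starting parasitemia, compounds were tested; SYBR Green I in detergent lysis buffer stained parasite DNA overnight.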
Potency means the concentration at half of the fitted maximal effect.

Compound	activity, negative = inhibition	Potency
O=C(CCl)c1ccc(Oc2ccc(C(=O)CCl)cc2)cc1	7.29% (inactive)	–
O=[N+]([O-])c1ccc(F)c([N+](=O)[O-])c1	6.76% (inactive)	–
CN1C2CCC1CC(OC(c1ccccc1)c1ccc(Cl)cc1)C2 (stereo unspecified)	–	7.94 µM (active)
O=[N+]([O-])C(Br)(CO)CO	-2.18% (inactive)	–
Clc1ccccc1Cl	-0.939% (inactive)	–
CC(C)Nc1ccc(Nc2ccccc2)cc1	–	5.62 µM (active)
CC(=O)O[C@H]1CC[C@H]2[C@@H]3CCC4=CC(=O)CCC4=C3C=C[C@]12C	-29.3% (inactive)	–
CCCC(C)(COC(N)=O)COC(=O)NC1CC1 (stereo unspecified)	1.75% (inactive)	–
CNC1(c2ccccc2Cl)CCCCC1=O (stereo unspecified)	–	inactive
FC(F)OC(F)(F)C(F)Cl (stereo unspecified)	4.35% (inactive)	–
O=C/C=C/c1ccccc1	1.47% (inactive)	–
CCCCCCCCOC(=O)c1ccccc1C(=O)OCCCCCCCC	-18.2% (inactive)	–
[O]=[Cr](=[O])([OH])[O][Cr](=[O])(=[O])[OH]	–	11.2 µM (active)
CCCCCl	5.11% (inactive)	–
ClC(Cl)(Cl)Cl	0.58% (inactive)	–
CC(C)(C)c1cc(O)ccc1O	–	6.31 µM (active)

Compound	activity, negative = inhibition	Potency
O=C1C2CC=CCC2C(=O)N1SC(Cl)(Cl)Cl (stereo unspecified)	-9.19% (inactive)	–
CCOC(=O)c1ccccc1C(=O)OCC	-2.62% (inactive)	–
NCC(O)c1cccc(O)c1 (stereo unspecified)	3.28% (inactive)	–
O=C(OCCN1CCCCC1)C(O)(c1ccccc1)c1ccccc1	4.85% (inactive)	–
c1ccc2cc(CC3=NCCN3)ccc2c1	4.2% (inactive)	–
O=[N+]([O-])c1ccccc1	-4.52% (inactive)	–
CC(Cc1ccccc1)NC=O (stereo unspecified)	7.07% (inactive)	–
ClC1C(Cl)C(Cl)C(Cl)C(Cl)C1Cl (stereo unspecified)	0.84% (inactive)	–
O=CC=O	5.58% (inactive)	–
C[N+]1(C)C2CCC1CC(OC(=O)c1c[nH]c3ccccc13)C2 (stereo unspecified)	0.519% (inactive)	–
CC(=O)OO	-0.606% (inactive)	–
CCC1(C)CC(=O)NC(=O)C1	1.6% [at 12.8 µM] (inactive)	–
O=C(O)C(Cl)(Cl)Cl	3.42% (inactive)	–
C#CC(C)(O)CC (stereo unspecified)	1.6% (inactive)	–
O=S(=O)(O)c1cc(O)ccc1O	3.48% [at 12.8 µM] (inactive)	–
N#CN	4.53% (inactive)	–

Tested on: CP262
Experiment: as above
Settings: P. falciparum in erythrocytes, SYBR Green DNA, 72 h; series mostly up to 28.7 µM; activity, negative = inhibition: at the top concentration
Procedure, shortened: as §1

Compound	activity, negative = inhibition	Potency
O=C(CCl)c1ccc(Oc2ccc(C(=O)CCl)cc2)cc1	4.71% (inactive)	–
O=[N+]([O-])c1ccc(F)c([N+](=O)[O-])c1	-1.42% (inactive)	–
N#CC1(N2CCCCC2)CCCCC1	-1.5% (inactive)	–
CN1C2CCC1CC(OC(c1ccccc1)c1ccc(Cl)cc1)C2 (stereo unspecified)	–	5.36 µM (active)
O=[N+]([O-])C(Br)(CO)CO	-0.412% (inactive)	–
Clc1ccccc1Cl	2.3% (inactive)	–
CC(C)Nc1ccc(Nc2ccccc2)cc1	–	4.78 µM (active)
CC(=O)O[C@H]1CC[C@H]2[C@@H]3CCC4=CC(=O)CCC4=C3C=C[C@]12C	8.08% (inactive)	–
CCCC(C)(COC(N)=O)COC(=O)NC1CC1 (stereo unspecified)	1.28% (inactive)	–
CNC1(c2ccccc2Cl)CCCCC1=O (stereo unspecified)	–	inactive
FC(F)OC(F)(F)C(F)Cl (stereo unspecified)	-0.685% (inactive)	–
O=C/C=C/c1ccccc1	1.92% (inactive)	–
S=C(S)N1CCNCC1	9.58% (inactive)	–
CNC(C)C(O)c1ccc(O)cc1 (stereo unspecified)	8.99% (inactive)	–
CCCCCCCCOC(=O)c1ccccc1C(=O)OCCCCCCCC	0% (inactive)	–
[O]=[Cr](=[O])([OH])[O][Cr](=[O])(=[O])[OH]	–	inactive
CCCCCl	-4.09% (inactive)	–
ClC(Cl)(Cl)Cl	-4.83% (inactive)	–
CC(C)(C)c1cc(O)ccc1O	–	12 µM (active) and inactive
O=C1C2CC=CCC2C(=O)N1SC(Cl)(Cl)Cl (stereo unspecified)	8.28% (inactive)	–

Compound	activity, negative = inhibition	Potency
CCOC(=O)c1ccccc1C(=O)OCC	-8.08% (inactive)	–
NCC(O)c1cccc(O)c1 (stereo unspecified)	9.7% (inactive)	–
O=C(OCCN1CCCCC1)C(O)(c1ccccc1)c1ccccc1	0% (inactive)	–
c1ccc2cc(CC3=NCCN3)ccc2c1	-0.0223% (inactive)	–
CCCCCCCCCC(=O)O[C@H]1CC[C@H]2[C@@H]3CCC4=CC(=O)CC[C@]4(C)[C@H]3CC[C@]12C	0% (inactive)	–
O=[N+]([O-])c1ccccc1	-0.566% (inactive)	–
O=C(CS(=O)C(c1ccccc1)c1ccccc1)NO (stereo unspecified)	-3.54% (inactive)	–
CC(Cc1ccccc1)NC=O (stereo unspecified)	1.57% (inactive)	–
ClC1C(Cl)C(Cl)C(Cl)C(Cl)C1Cl (stereo unspecified)	5.37% (inactive)	–
O=CC=O	0% (inactive)	–
COC([CH2][Hg])CNC(=O)c1ccccc1OCC(=O)O (stereo unspecified)	-1.37% (inactive)	–
C[N+]1(C)C2CCC1CC(OC(=O)c1c[nH]c3ccccc13)C2 (stereo unspecified)	-0.695% (inactive)	–
CC(=O)OO	-1.54% (inactive)	–
[N-]=[N+]=CC(=O)OCC(N)C(=O)O (stereo unspecified)	13.8% (inactive)	–
CCC1(C)CC(=O)NC(=O)C1	-0.336% [at 12.8 µM] (inactive)	–
O=C(O)C(Cl)(Cl)Cl	2.46% (inactive)	–
C#CC(C)(O)CC (stereo unspecified)	-0.902% (inactive)	–
O=S(=O)(O)c1cc(O)ccc1O	-3.29% [at 12.8 µM] (inactive)	–
N#CN	1.86% (inactive)	–
